TPT1 inhibitor – inhibitors of Candida albicans tRNA 2'-phosphotransferase TPT1 | recombinant caTPT1, FP RNA substrate dephosphorylation | AID 1962 | 0.81% of 300,000 active | inhibition, % at 5 µM;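 active means inhibition above the mean of all tested compounds plus 3 SD, set per screening campaign, cut at about 24% in these data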
HNF4A DNA FP – change in binding of human HNF4 alpha to DNA; activity change, % at 10 µM; P41235; AID 1224865; HNF4a-FITC DNA binding, fluorescence polarization, 1 h; 0.3% of 360,000 active; in the data active means activity change above about 30%, passing the limit was not always enough
Rpn11 block – Rpn11 (human) deubiquitinase inhibition. O00487. human 26S proteasome, Ub4-pepOG fluorescence polarization; 20S core pre-blocked with epoxomicin. inhibition, % at 20 µM. 0.59% of 360,000 active. AID 588493;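 active means inhibition at 20 µM, scaled to each plate's controls, above about 33%, limit read from the data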
Target sequence (O00487 whole entry, looked up): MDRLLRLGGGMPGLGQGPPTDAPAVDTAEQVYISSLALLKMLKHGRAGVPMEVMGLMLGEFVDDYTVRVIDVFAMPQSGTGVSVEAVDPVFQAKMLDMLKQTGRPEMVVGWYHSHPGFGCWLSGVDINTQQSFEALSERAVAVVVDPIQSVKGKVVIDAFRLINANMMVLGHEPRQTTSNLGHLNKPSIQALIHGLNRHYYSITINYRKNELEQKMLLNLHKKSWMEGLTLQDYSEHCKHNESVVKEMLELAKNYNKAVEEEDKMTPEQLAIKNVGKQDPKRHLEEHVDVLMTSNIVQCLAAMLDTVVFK
Myeloid diff 2 – compounds promoting myeloid differentiation | AID 624256 | calls only at 10 µM | 1% of 360,000 active | ER-HoxA9 myeloid progenitors, lysozyme-GFP differentiation, flow cytometry;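 active means normalized GFP-positive differentiation at or above the plate's own cutoff, the solvent-only control mean plus 3 SD; inconclusive means no clear call, values can overlap the other calls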;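 further: cells exposed to compound for four days before flow analysis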
TPT1 inh confirm – confirmation of Candida albicans TPT1 inhibitors; shares compounds with TPT1 inhibitor; recombinant caTPT1, fluorescence polarization, RNase T1 coupled; inhibition, % at 5 µM; 74% of 2,400 active; AID 2149;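 active means inhibition above the primary screen limit, the mean inhibition of all tested compounds plus 3 SD, cut at about 25% in these data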
RNase T1 counter – counter-screen for TPT1 inhibitors: inhibitors of Aspergillus oryzae RNase T1 | 83% of 2,400 active | RNase T1 cleavage, fluorescence polarization, 1536-well | inhibition, % at 5 µM | shares compounds with TPT1 inhibitor;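 active means inhibition above the solvent-only control well mean plus 3 SD, limit set per screening run, cut at about 23% in these data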;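 further: inhibitors block cleavage so intact labeled substrate keeps polarization high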
Target sequence (P00651 whole entry, looked up): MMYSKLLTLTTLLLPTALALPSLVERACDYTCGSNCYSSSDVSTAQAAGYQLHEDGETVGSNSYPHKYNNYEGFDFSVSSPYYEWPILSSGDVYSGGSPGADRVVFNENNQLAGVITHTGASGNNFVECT
Rpn11 confirm – confirmation of human proteasome Rpn11 inhibitors; inhibition, % at 20 µM; shares compounds with Rpn11 block; purified human 26S proteasome, Ub4-pepOG fluorescence polarization; proteasome pretreated with epoxomicin; AID 602318; 29% of 1,900 active
MMP-2 counter – blocks human MMP-2, flagging nonselective RPN11 hits. 4% of 1,900 active. shares compounds with Rpn11 block. inhibition, % at 20 µM. recombinant MMP-2, FRET peptide cleavage fluorescence;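 further: human MMP-2 activated beforehand with APMA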
Thrombin FP – thrombin (bovine) inhibition counter-screen; shares compounds with Rpn11 block; bovine thrombin cleavage of Ub4-pepOG, fluorescence polarization; inhibition, % at 20 µM; 13% of 1,900 active;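 active means mean inhibition at least 40% at 20 µM, or signal 3 deviations below plate average, so some actives read negative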
Each line names hits and unclear results; the compound was inactive in the other large screens (follow-up assays come after a bar, where shown). Compounds with a hit are over-represented: about 2.1% of the library has one in this group of screens. Unless noted, no stated cut-off is given here; in the data, active means inhibition above about 40%; inactive means the rest.

C#CCONC(=O)c1cc(OCC(F)(F)F)ccc1OCC(F)(F)F	none
COc1cc(/C=C(/C#N)C(=O)NC(C)c2ccccc2)cc(OC)c1O (stereo not given)	TPT1 inhibitor 65.9, Rpn11 block 71.3 | TPT1 inh confirm 106.7 | RNase T1 counter 107.5 | Rpn11 confirm inactive | MMP-2 counter inactive | Thrombin FP inactive
CC1C/C(=C/c2cccs2)C(=O)/C(=C/c2cccs2)C1 (stereo not given)	TPT1 inhibitor 25.6 | TPT1 inh confirm inactive | RNase T1 counter inactive
COc1cc(/C=C2\SC(=S)N(NC(=O)c3ccc(O)cc3)C2=O)ccc1O	TPT1 inhibitor 34.6, HNF4A DNA FP 50.1 (not shown: Rpn11 block) | TPT1 inh confirm 39.3 | RNase T1 counter 51.6
COC1=C/C(=C/c2c(O)c(C#N)c3ccccn23)C=CC1=O	TPT1 inhibitor 30.4 | TPT1 inh confirm inactive | RNase T1 counter inactive
O=C(N/N=C/c1sc(N2CCOCC2)nc1-c1ccccc1)c1cccc(S(=O)(=O)N2CCCC2)c1	TPT1 inhibitor 35.4, HNF4A DNA FP 43.3, Rpn11 block 71.1, Myeloid diff 2 inconclusive | TPT1 inh confirm 34.3 | RNase T1 counter 43.0 | Rpn11 confirm 94.3 | MMP-2 counter inactive | Thrombin FP 69.2
O=C(CCCN1C(=O)/C(=C\c2cccc(Br)c2)SC1=S)Nc1cccnc1	none
CCc1nnc(NS(=O)(=O)c2ccc(Nc3ccc([N+](=O)[O-])c4nonc34)cc2)s1	TPT1 inhibitor 27.4, HNF4A DNA FP 38.2 | TPT1 inh confirm 32.8 | RNase T1 counter 49.3
COc1ccc2c(/C=C/c3cc[n+](C)cc3)c[nH]c2c1	TPT1 inhibitor 43.0, HNF4A DNA FP 36.0, Rpn11 block 52.1, Myeloid diff 2 active | TPT1 inh confirm 46.6 | RNase T1 counter 59.4 | Rpn11 confirm 67.9 | MMP-2 counter inactive | Thrombin FP 71.8
O=C1/C(=C/N(C(=O)c2ccco2)c2ccc(Cl)cc2)Sc2ccccc21	TPT1 inhibitor 69 | TPT1 inh confirm 70 | RNase T1 counter 82
O=C1c2ccccc2C(=O)N1CCCCN(C(=O)c1ccco1)c1ccc(Cl)cc1	none
OCCN=Cc1c(O)[nH]c2ccccc12	none
COc1ccc2oc(C(=O)OCC(=O)Nc3cc(S(=O)(=O)N4CCOCC4)ccc3OC)c(C)c2c1	none
COc1ccc(N(CC(=O)N/N=C/c2ccc(-c3ccc([N+](=O)[O-])cc3)o2)S(=O)(=O)c2ccc(C)cc2)cc1	none (not shown: Rpn11 block)
COc1ccc(/C=C2\C(=O)NC(=S)N2C(=O)c2ccc(C)cc2)cc1	TPT1 inhibitor 49.2, Rpn11 block 64.2 | TPT1 inh confirm 65.5 | RNase T1 counter 78.2 | Rpn11 confirm 106.8 | MMP-2 counter inactive | Thrombin FP 56.4
CC(C)N1CCc2c(sc(NC(=O)c3cc(-c4cccs4)nc4ccccc34)c2C(N)=O)C1	TPT1 inhibitor 44, Rpn11 block 57 | TPT1 inh confirm inactive | RNase T1 counter 22 | Rpn11 confirm 128 | MMP-2 counter inactive | Thrombin FP 56
CC(=O)N/C(=C\c1ccccc1)C(=O)OCc1ccc(F)cc1	none (no result: TPT1 inhibitor)
COc1ccc(CN(C)CC(=O)NC(C)c2ccccc2)c(OC)c1 (stereo not given)	TPT1 inhibitor 99 | TPT1 inh confirm inactive | RNase T1 counter inactive
CCN1CCN(S(=O)(=O)c2ccc(C(=O)Nc3sc4c(c3C(N)=O)CCN(CC)C4)cc2)CC1	TPT1 inhibitor 96, Rpn11 block 59 | TPT1 inh confirm 115 | RNase T1 counter 118 | Rpn11 confirm inactive | MMP-2 counter inactive | Thrombin FP inactive
COc1ccc(C2=NN(c3nc(-c4ccccc4)c(CC(=O)O)s3)C(c3ccco3)C2)cc1 (stereo not given)	TPT1 inhibitor 60, Rpn11 block 69 | TPT1 inh confirm 37 | RNase T1 counter 49 | Rpn11 confirm inactive | MMP-2 counter inactive | Thrombin FP inactive
COc1ccc(/C=C(\NC(=O)c2ccccc2)C(=O)OCC2CCCN3CCCCC23)cc1OC (stereo not given)	none
CC(=O)c1cc(NC(=O)c2ccc(Cl)cc2)c(=O)oc1/C=C/N(C)C	TPT1 inhibitor 132.2, HNF4A DNA FP 120.8 (not shown: Rpn11 block) | TPT1 inh confirm 107.7 | RNase T1 counter 110.4
CCOC(=O)C1=C(C)N=c2s/c(=C\c3ccc(OCC(=O)O)c(OC)c3)c(=O)n2C1c1ccc(OC)cc1 (stereo not given)	TPT1 inhibitor 25.4, Rpn11 block 40.7 | TPT1 inh confirm 43.7 | RNase T1 counter 53.4 | Rpn11 confirm inactive | MMP-2 counter inactive | Thrombin FP inactive
COc1cc(CC(=O)N(C)CC(=O)Nc2cc(C)ccc2C)cc(OC)c1OC	none
CN(Cc1nc(-c2cccs2)no1)CC1(N2CCOCC2)CCCCC1	none
CC(CCc1ccccc1)NS(=O)(=O)c1ccccc1Cl (stereo not given)	none
Cc1cccnc1NC(=O)CCc1nnc2ccc(N3CCC4(CC3)OCCO4)nn12	none
CCc1cc(/C(Cc2cscn2)=N\O)c(O)cc1O	none
O=C(Nc1ccccc1-c1ccccc1)C(c1ccccc1)c1ccccc1	none
Cc1ccc(-c2ccc(C3C(C#N)=C(N)Oc4n[nH]c(C)c43)o2)cc1 (stereo not given)	TPT1 inhibitor 35.1 | TPT1 inh confirm inactive | RNase T1 counter inactive
Oc1ccc(/C=N/Nc2ccnc3cc(Cl)ccc23)c(O)c1O	TPT1 inhibitor 32.9, Rpn11 block 41.0 | TPT1 inh confirm inactive | RNase T1 counter inactive | Rpn11 confirm inactive | MMP-2 counter inactive | Thrombin FP inactive
CCC1=C(c2ccc(C)cc2)S(=O)(=O)N=C1N1CCC(C(=O)NCCCN2CCCCC2)CC1	none
COc1cc(SC#N)ccc1N=Cc1c(C)[nH]n(-c2ccc(C)c(C)c2)c1=O	TPT1 inhibitor 30.4, Rpn11 block 44.0 | TPT1 inh confirm 62.5 | RNase T1 counter 67.4 | Rpn11 confirm inactive | MMP-2 counter inactive | Thrombin FP inactive
